Hits are enriched below; roughly 5.2% of the tested compounds scored in any of these assays.
Vif inh: HIV Vif self-association inhibitors, primary screen, imaging, HEK293T, single point; HEK293T cells, Vif self-association by quenched fluorescence, 24 h; inhibition, % at 7.49 µM; actives 0.35% (n = 340,000); in the data active means inhibition above about 50%, passing the limit was not always enough
SKN-1 block: suppressors of acrylamide-induced Pgst-4::GFP reporter in worms, primary screen, SKN-1 inhibitor project, whole organism, uHTS, GFP/RFP fluorescence ratio, strain VP596; C. elegans VP596 Pgst-4::GFP/RFP ratio, 24 h; inhibition, % at 21.8 µM; actives 0.49% (n = 360,000); AID 624304, 2012;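 active means interference check ratio from 0.5 to 1.5 plus GFP to RFP signal ratio inhibition reaching or exceeding a fixed threshold, cut at about 30% in these data, passing the limit was not always enough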
GRIN3A LBD mod: binders of NR3A ligand-binding domain, primary screen, biophysical, differential scanning fluorimetry, uHTS | actives 2.5% (n = 340,000) | NR3A LBD differential scanning fluorimetry, Tm shift; 0% = protein alone, 100% = glycine-bound protein | Tm shift relative to glycine control, % at 25 µM | Glutamate receptor ionotropic, NMDA 3A (GRIN3A) ligand-binding domain | AID 1259313, 2017;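 active means melting temperature shift of at least 10% of the positive control shift, at one fixed dose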
esBAF inh: Bmi1 luciferase reporter increase in mESCs, primary screen, esBAF inhibitor project, mouse ES cells, Bmi1 luciferase knock-in, single point; 24 h; 100% = twice the neutral-well signal; reporter increase, % at 12.5 µM; actives 2% (n = 350,000); in the data active means activation above about 40%;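 further: 0% = median of the plate's neutral control wells and 100% = double that signal; a rise in the Bmi1 reporter signal indicates esBAF inhibition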
NadD inh: inhibitors of S. aureus NadD, primary screen, biochemical, colorimetric, uHTS; Nicotinate-nucleotide adenylyltransferase NadD (Staphylococcus aureus N315); actives 0.78% (n = 360,000); inhibition, % at 20 µM; purified NadD enzyme, colorimetric absorbance read-out; in the data active means inhibition above about 26%
SMARCA2 act: SMARCA2 (BRM) function activators, primary screen, cell-based, luminescence, high throughput | MG213 cells, MMTV-luciferase reporter, dexamethasone, overnight | activation, % at 9.1 µM | actives 1% (n = 370,000) | AID 652017, 2013; in the data active means activation above about 7.8%;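 further: 0% = vehicle wells and 100% = reference activator wells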
NadD inh conf: inhibitors of S. aureus NadD, confirmation, biochemical, colorimetric, single concentration; inhibition, % at 20 µM; AID 624309, 2012; shares compounds with NadD inh; purified S. aureus NadD, colorimetric enzyme assay; actives 13% (n = 2,000); in the data active means inhibition mostly above about 42%, no sharp cut-off; inactive means mostly below about 42%
Numbers without * were called inactive; nt = no result given.

SMILES	Vif inh	SKN-1 block	GRIN3A LBD mod	esBAF inh	NadD inh	SMARCA2 act	NadD inh conf
O=C(NC(=S)N1CCN(c2nc(-c3ccccc3)cs2)CC1)c1cncc(Br)c1	24.4	5.8	-18.6	-6.1	35.0*	9.8*	23.2
CC(C)NC(=O)N1C[C@H]2[C@@H](c3ccccc31)[C@H](CO)N2C(=O)NC(C)C	nt	nt	nt	-7.2	nt	nt	nt
CCOc1ccc(N2C(=O)/C(=C\c3ccc(OC)c(O)c3)S(=O)(=O)C2c2cccc([N+](=O)[O-])c2)cc1 (stereo unspecified)	4.1	5.0	1.1	nt	33.5*	-1.5	8.5
Cc1cc2ncc(-c3cccc(Cl)c3)cn2n1	7.5	-2.2	0.1	nt	-3.1	-3.0	nt
CCCCCC(=O)Nc1nc(C)c(-c2csc(Nc3cc(Cl)ccc3OC)n2)s1	-6.8	8.5	1.9	-3.2	42.0*	1.4	38.5
COc1cc2nc(C3CCC3)nc(N3CCN(c4ccccn4)CC3)c2cc1OC	-20.8	17.0	-5.0	nt	-5.5	nt	nt
O=C(C[C@H]1C[C@H](C(=O)N2CCCCC2)[C@@]2(CCc3ccccc3)c3[nH]c4ccc(Cl)cc4c3CCN2C1=O)NCCCn1ccnc1	-7.3	-1.6	-13.5	10.6	30.6*	-0.8	0.8
CCOc1ccc(CCN2C(=O)C(=O)N([C@@H](Cc3ccccc3)CN3CCC[C@H]3CN3C(=O)C(=O)NC[C@@H]3Cc3ccccc3)C[C@@H]2Cc2ccc(O)cc2)cc1	nt	2.5	nt	nt	71.0*	-6.5	40.7
CCCNC(=O)C[C@@H]1CC[C@H]2[C@@H](COc3ccc(NC(=O)c4cccc(F)c4)cc3C(=O)N2C)O1	nt	nt	nt	-2.2	nt	nt	nt
Cc1ccc(NC(=O)c2cc(-c3ccc4c(c3)OCO4)on2)cc1C	2.9	-3.4	-0.9	6.2	3.0	-0.1	nt
O=C1NC[C@@H](CCCCN2C[C@H](Cc3ccc(O)cc3)N(CCC3CCCCC3)C(=O)C2=O)N(CC2CCCCC2)C1=O	nt	5.6	nt	nt	44.4*	-4.9	47.4*
C[C@@H]1CCCCO[C@@H](CN(C)Cc2ccncc2)[C@H](C)CN([C@H](C)CO)C(=O)c2cc(NC(=O)c3ccccc3)ccc2O1	nt	nt	nt	0.9	nt	nt	nt
C[C@@H]1CCCCO[C@H](CN(C)Cc2ccccc2)[C@@H](C)CN([C@@H](C)CO)C(=O)c2cc(NC(=O)c3ccncc3)ccc2O1	nt	nt	nt	-1.1	nt	nt	nt
COc1ccc(NC(=O)c2c[nH]n3c(=O)cc(C4CCN(C(=O)OC(C)(C)C)CC4)nc23)cc1Cl	12.0	-4.1	2.6	-4.7	29.0*	-4.0	20.4
Cc1ccc(S(=O)(=O)/C(C#N)=C/c2c(N3CCN(Cc4ccccc4)CC3)nc3ccccn3c2=O)cc1	-4.5	12.3	-5.7	7.4	47.3*	2.0	12.6
Nc1c(C(=O)N/N=C/c2ccccc2Cl)oc2nc(-c3ccccc3)cc(-c3ccco3)c12	nt	2.3	3.3	10.5	31.2*	5.0	-3.5
COc1ccc(C(=O)Nc2cccc(-c3cc4ccccc4oc3=O)c2)cc1[N+](=O)[O-]	-3.2	5.3	11.2*	nt	34.6*	-2.4	10.4
CCOc1ccc(CCN2C(=O)C(=O)N([C@@H](Cc3ccc(O)cc3)CN3CCC[C@H]3CN3C(=O)C(=O)NC[C@@H]3Cc3ccccc3)C[C@@H]2Cc2ccc(O)cc2)cc1	nt	6.6	nt	nt	30.3*	-3.0	31.8
COc1cc2c(cc1NC(=O)c1cc(-c3ccncc3)nc3ccccc13)oc1ccccc12	7.5	13.3	-21.9	nt	47.6*	-2.9	5.1
N#C[C@H]1[C@@H](c2ccccc2)[C@H](CO)N1C(=O)c1ccc2c(c1)OCO2	nt	nt	nt	-0.9	nt	nt	nt
CO[C@H]1CN(C)C(=O)c2ccc(NC(C)=O)cc2OC[C@H](C)N(Cc2cc(F)ccc2F)C[C@H]1C	nt	nt	nt	-3.1	nt	nt	nt
Cc1ccc(-n2[nH]c(C)c(C=Nc3ccc(S(=O)(=O)Nc4nccs4)cc3)c2=O)cc1C	-5.8	8.1	14.6*	nt	41.8*	0.9	51.8*
CN(C)C(/C=C/Nc1ccc(Br)cc1)=C(C#N)C#N	-4.6	10.8	-2.8	nt	-2.9	3.6	nt
COc1cccc(-c2ccc3c(c2)O[C@H](CN(C)C(=O)C2CCC2)[C@H](C)CN([C@@H](C)CO)S3(=O)=O)c1	nt	nt	nt	-1.3	nt	nt	nt
O=C(NCc1ccccc1)c1ccc2nc(-c3ccco3)c(-c3ccco3)nc2c1	nt	20.3	-11.4	-2.0	45.4*	-1.2	7.3
SMILES	Vif inh	SKN-1 block	GRIN3A LBD mod	esBAF inh	NadD inh	SMARCA2 act	NadD inh conf
CCCC(=O)Nc1ccc2c(c1)C(=O)N(C)[C@@H]1CC[C@@H](CC(=O)N3CCc4ccccc4C3)O[C@@H]1CO2	nt	nt	nt	-0.6	nt	nt	nt
CC1CC(C)CN(C(=O)c2ccc3c(=O)n(Cc4ccc5c(c4)OCO5)c(=S)[nH]c3c2)C1 (stereo unspecified)	-4.8	-3.5	-4.2	0.5	31.9*	-2.4	5.1
C[C@@H]1CCCCO[C@@H](CN(C)C(=O)Nc2ccccc2)[C@H](C)CN([C@@H](C)CO)C(=O)c2cc(NC(=O)Nc3cccc4ccccc34)ccc2O1	nt	nt	nt	-6.0	nt	nt	nt
Cc1ccc(-c2cc(-c3ccccc3)c(C#N)c(N)n2)o1	nt	23.5	-8.8	3.2	40.8*	-1.4	47.9
COc1ccccc1NC(=O)NCC(=O)Nc1ccc(F)c(F)c1	nt	1.0	1.4	-2.9	-7.8	-0.6	nt
C[C@@H]1CN([C@H](C)CO)S(=O)(=O)c2ccc(C#Cc3ccc(F)cc3)cc2O[C@@H]1CN(C)S(=O)(=O)c1ccc(F)cc1	nt	nt	nt	-4.2	nt	nt	nt
COC(=O)Cn1c(=NC(=O)c2sc3ccccc3c2Cl)sc2cc(S(N)(=O)=O)ccc21	-6.2	-11.2	12.6*	nt	36.9*	-3.0	7.3
CO[C@H]1CN(C)C(=O)c2ccc(NC(=O)Nc3ccc(Cl)cc3)cc2OC[C@H](C)NC[C@@H]1C	nt	nt	nt	16.8	nt	nt	nt
N#Cc1c(-c2ccco2)nc(SCc2ccc(F)cc2)[nH]c1=O	30.8	-10.7	-30.1	0.1	2.8	-1.3	nt
Cc1ccc(-c2csc(N3CCN(c4cc5c(cc4Cl)nc(-c4ccncc4)n5CCN4CCCCC4)CC3)n2)cc1	3.0	-5.3	-8.5	-3.4	31.1*	-0.1	20.1
Cc1ccc(NC(=S)NNC(=O)Nc2ccccc2)cc1	20.4	6.6	0.7	nt	3.9	6.1	nt
COc1ccc(C(=O)Nc2ccc(Cl)c(S(=O)(=O)Nc3ccccc3OC)c2)cc1	-18.6	1.0	2.6	nt	8.2	-5.2	nt
C[C@@H]1CN([C@H](C)CO)C(=O)Cc2cc(NC(=O)Nc3ccccc3)ccc2O[C@H]1CN(C)C(=O)Nc1cccc2ccccc12	nt	nt	nt	1.3	nt	nt	nt

Bioassay records from PubChem BioAssay.
